# Test results reported in PubChem BioAssay (Tox21).
# Where “and” joins values, the source holds several entries; their conditions need not be identical. Equal values may be shown once. Records with an inconclusive call do not appear. Entries that show only a call come without a potency. Calls of active or inactive are those of the source. Calls come from the whole dose curve; as a rule, active = well fitted cell-killing curve with a large enough effect in the repeat runs; inconclusive = weak or mixed curves; inactive = no such curve, though single readings can be large or run the other way.
# Test: qHTS assay to identify small molecule agonists of the peroxisome proliferator-activated receptor delta (PPARd) signaling pathway - cell viability counter screen (AID 743211); note: nearly all actives have a fitted effect of over 55% in size
# Settings: PPARd-bla HEK293H viability, CellTiter-Glo luminescence, 17 h; series mostly up to 62.6 µM; activity change, negative = cytotoxicity: at the top concentration
# Method in brief: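 Counter screen for cytotoxicity run in parallel with the PPARd reporter screen. Beta-lactamase reporter HEK293H cells exposed to compounds 17 h; ATP-based CellTiter-Glo luminescence quantified viability.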
# Potency is the fitted concentration of half-maximal effect.
SMILES,Potency,"activity change, negative = cytotoxicity"
CC1COc2ccccc2N1C(=O)C(Cl)Cl (centres undefined),inactive,
O=C1N=C(O)CN1/N=C/c1ccc(-c2ccc([N+](=O)[O-])cc2)o1,inactive,
NCCc1ccc(O)c(O)c1,inactive,
CC1(C)CC(N=C=O)CC(C)(CN=C=O)C1 (centres undefined),,1.54% [at 81.1 µM] (inactive)
COCC(C)O (centres undefined),inactive,
CC1(C)O[C@@H]2C[C@H]3[C@@H]4C[C@H](F)C5=CC(=O)CC[C@]5(C)[C@H]4[C@@H](O)C[C@]3(C)[C@]2(C(=O)CO)O1,inactive,
Oc1c(Cl)cc(Cl)c(Cl)c1Cl,,-6.91% (inactive)
C=C1CC[C@H](O)CC1=C/C=C1\CCC[C@]2(C)[C@@H]([C@H](C)/C=C/[C@H](C)C(C)C)CC[C@@H]12,54.5 µM (active) and 6.16 µM (active),
S=c1nc[nH]c2nc[nH]c12,23.9 µM (active),
Oc1ccc2ccccc2c1N=Nc1ccccc1,inactive,
COC(=O)c1ccc(C(=O)OC)cc1,inactive,
NC(=O)NNc1ccccc1,inactive,
CC1Cc2ccccc2N1NC(=O)c1ccc(Cl)c(S(N)(=O)=O)c1 (centres undefined),inactive,
CC1=C(CC(=O)O)c2cc(F)ccc2/C1=C\c1ccc(S(C)=O)cc1 (centres undefined),inactive,
OC[C@@H](O)[C@@H](O)[C@H](O)[C@@H](O)CO,inactive,
O=C(O)c1cc(-c2ccccc2)nc2ccccc12,inactive,
Cc1cc(Cc2ccc(N)c(C)c2)ccc1N,inactive,
Nc1c(S(=O)(=O)O)cc(Br)c2c1C(=O)c1ccccc1C2=O,inactive,
C[C@@H](O)[C@H]1C(=O)N2C(C(=O)O)=C(S[C@@H]3CN[C@H](C(=O)N(C)C)C3)[C@H](C)[C@H]12,inactive,
